Assay outcomes from PubChem.
PRMT1 FP inh: PRMT1 (human) inhibition, primary screen | Q99873 | recombinant PRMT1, activity-based probe fluorescence polarization | inhibition, % at 2.79 µM | hit rate 1.3% among 370,000 | AID 652257;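 active = inhibition above about 21% made by adding two undisclosed values, limit read from the data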
Target sequence (Q99873 whole entry, looked up): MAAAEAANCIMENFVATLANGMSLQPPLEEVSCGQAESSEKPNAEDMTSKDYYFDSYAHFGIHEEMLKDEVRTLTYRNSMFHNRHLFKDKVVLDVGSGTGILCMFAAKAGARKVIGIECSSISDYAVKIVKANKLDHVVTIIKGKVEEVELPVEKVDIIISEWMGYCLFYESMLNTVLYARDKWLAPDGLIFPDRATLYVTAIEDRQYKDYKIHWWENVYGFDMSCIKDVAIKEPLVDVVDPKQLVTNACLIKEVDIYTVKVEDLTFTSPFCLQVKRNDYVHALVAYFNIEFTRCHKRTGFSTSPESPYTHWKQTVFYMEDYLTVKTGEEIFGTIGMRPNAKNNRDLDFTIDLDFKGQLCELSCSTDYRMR
rCAG binder: r(CAG) repeat RNA binding. TO-PRO-1 dye displacement fluorescence. inhibition, % at 3 µM. hit rate 1.3% among 370,000. AID 651821;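 active = inhibition above the plate cutoff, the mean of all test compounds on that plate plus 3 SD, cut at about 35% in these data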;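 also: higher means more dye released from RNA so lower well fluorescence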
NOD2-RIPK2 inh: blocks binding of human NOD2 to RIPK2. O43353. CHO BLA complementation NOD2-RIPK2, CCF4 ratio. inhibition, % at 4.98 µM. hit rate 0.38% among 360,000. AID 624267; in the data active = inhibition above about 21%
ABHD5 PLIN5 PPI: blocks binding of human ABHD5 to perilipin-5; Q00G26+Q8WTS1; Split G. princeps luciferase complementation, luminescence, 4 h; inhibition, % at 4 µM; hit rate 0.78% among 360,000; AID 602281;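 active = inhibition above the mean inhibition across every tested compound plus 3 SD, cut at about 22% in these data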
TLR4 MyD88 comp: TLR4-MyD88 interaction inhibition in cells | HeLa CL3-4 TLR4/MyD88 BLA complementation, FRET ratio | inhibition, % at 8.4 µM | hit rate 0.18% among 200,000 | AID 861; in the data active = inhibition above about 25%
TLR9-MyD88 inh: inhibitors of human TLR9-MyD88 binding; Q9NR96+Q99836; CHO BLA complementation TLR9-MyD88, CCF4 FRET ratio; inhibition, % at 4.98 µM; hit rate 0.21% among 340,000; AID 504734;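 active = inhibition above the mean over all tested compounds plus 3 SD, cut at about 21% in these data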
rCAG binder conf: r(CAG) RNA repeat binding, confirmation; shares compounds with rCAG binder; TO-PRO-1 dye displacement fluorescence; inhibition, % at 3 µM; hit rate 70% among 4,300; AID 652065;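 active = inhibition above a per-plate cutoff, the mean inhibition of sample wells plus 3 SD, cut at about 35% in these data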;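 also: loss of TO-PRO-1 fluorescence as compound displaces dye from 1x1 AA loop RNA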
DNA CAG counter: DNA CAG dye complex inhibition counter-screen | hit rate 94% among 4,300 | shares compounds with rCAG binder | d(CAG) DNA oligo TO-PRO-1 dye displacement, fluorescence | inhibition, % at 3 µM;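 active = inhibition above its plate's cutoff, the mean test-well inhibition plus 3 SD, cut at about 4.8% in these data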;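 also: hits displace the dye from DNA and so lower well fluorescence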
Hits are given with their value; – = inactive; · = not tested or not shown. Compounds with a hit are over-represented: about 3.3% of the library has one in this group of screens.

SMILES	PRMT1 FP inh	rCAG binder	NOD2-RIPK2 inh	ABHD5 PLIN5 PPI	TLR4 MyD88 comp	TLR9-MyD88 inh	rCAG binder conf	DNA CAG counter
C/C(=N/NC(=O)c1ccc(-c2ccccc2)cc1)c1cc(O)cc(O)c1	–	–	–	–	·	–	·	·
O=C(NCCC(=O)N1CCCC1)c1ccccc1Cl	–	–	–	–	·	–	·	·
O=C(O)/C(=C\c1ccc(C(F)(F)F)cc1)c1ccc(S(=O)(=O)N2CCCC2)s1	–	37	–	–	·	–	–	5.5
Cc1ccc(/C=C2/SC(=S)N(c3ccc(S(=O)(=O)Nc4nccs4)cc3)C2=O)cc1	–	42	–	–	·	–	82	49
COc1ccc(-c2nc3c(c(SCC(=O)Nc4cccc(O)c4)n2)Cc2c(CO)cnc(C)c2O3)cc1	–	57.8	–	32.8	·	–	–	15.8
O=C(CNC(=O)c1ccccc1)NCC(=O)OCC(=O)c1ccc(F)cc1	–	–	–	–	–	–	·	·
CCc1nnc(NS(=O)(=O)c2ccc(NC(=O)c3ccccc3)cc2)s1	–	–	–	–	·	–	·	·
CCCOc1ccc(/C=N/Nc2ccc(C(=O)O)cc2)c(OCCC)c1	–	54.6	–	–	–	–	60.2	21.8
CCOC(=O)c1sc2nc3c(SCCC(=O)O)cc(C(=O)c4cc(OC)ccc4O)cn3c(=O)c2c1C	–	35	–	–	–	–	68	39
Cc1nc2c(C(=O)NCCC(C)C)c[nH]n2c(=O)c1Cl	–	37.0	–	–	–	–	36.2	8.2
O=C(O)c1ccc(Oc2ccc(S(=O)(=O)c3ccc(C(=O)O)c(C(=O)O)c3)cc2)cc1	–	–	–	–	·	–	·	·
C=CCOc1ccc(Br)cc1/C=C1\NC(=S)N(C(C)=O)C1=O	–	66	–	–	·	–	49	15
CCOc1cc(/C=C2\SC(=S)N(NS(=O)(=O)c3ccc(C)cc3)C2=O)ccc1O	–	69.9	–	–	·	–	49.7	19.1
Clc1cccc(-c2nc3ccc(Br)cn3c2Cc2ccccc2)c1	–	50	–	–	·	·	–	–
CCc1nnc(NS(=O)(=O)c2ccc(NC(=O)c3cccc(OC)c3)cc2)s1	–	38.8	–	–	·	–	–	5.5
COc1ccc(NC(=O)Nc2c(SC)nsc2SC)cc1	–	–	–	–	–	–	·	·
CC(C)CCN1CCNC(=O)C1CC(=O)N(C)CCCN1CCOCC1 (centres undefined)	–	–	–	–	·	–	·	·
O=C(CCCN1C(=O)/C(=C\c2cccs2)SC1=S)Nc1cc([N+](=O)[O-])ccc1O	–	–	–	–	·	–	·	·
O=C(NC(O)C(=O)c1ccc(F)cc1)c1ccc(F)cc1 (centres undefined)	–	–	–	–	·	–	·	·
Nc1nn2c(-c3ccccc3)cc(=O)[nH]c2c1N=Nc1ccc(Br)cc1	–	35	–	–	–	–	80	40
O=[N+]([O-])c1ccc(Cl)c(S(=O)(=O)Nc2ccc(-c3ccc(N4CCCC4)nn3)cc2)c1	–	47.1	–	–	·	–	39.3	11.6
Cc1cccc(/C=C(\C(=O)O)c2ccc(S(=O)(=O)N3CCCC3)s2)c1	–	–	–	–	·	–	·	·
Cc1ccc([N+](=O)[O-])cc1S(=O)(=O)Nc1ccc(-c2ccc(N3CCCC3)nn2)cc1	–	37.4	–	–	·	–	43.5	15.5
O=C(CSc1nc2ccccc2nc1N1CCOCC1)NCc1ccc(Cl)cc1Cl	–	–	·	·	·	·	·	·
CC(=O)Nc1cccc(/C(C)=N/Nc2ccc(S(=O)(=O)Nc3ccccc3C(=O)O)cc2[N+](=O)[O-])c1	–	85	–	–	·	–	94	80
SMILES	PRMT1 FP inh	rCAG binder	NOD2-RIPK2 inh	ABHD5 PLIN5 PPI	TLR4 MyD88 comp	TLR9-MyD88 inh	rCAG binder conf	DNA CAG counter
COc1cccc([C@@H]2Oc3ccc(Br)cc3C(=O)[C@H]2OC(=O)NC2CCCC2)c1	·	·	·	·	–	·	·	·
COc1ccccc1/C=C/C=N/n1c(COc2ccccc2)n[nH]c1=S	–	–	–	–	–	–	·	·
O=C(NCCc1ccc(Cl)cc1)c1ccc2c(=O)[nH]c3c(C(=O)NCC4CCCO4)sc(=S)n3c2c1 (centres undefined)	–	44	·	·	·	·	85	70
COc1cc(/C=C2\SC(=S)N(NC(=O)c3ccccc3OC)C2=O)ccc1O	–	58.0	–	–	·	–	50.6	19.1
Cc1sc(NC(=O)c2ccccc2)c(C(=O)NC(C)C)c1C	–	–	–	–	–	–	·	·
CC(=O)N1CCN(Cc2cc(=O)oc3cc(C)cc(C)c23)CC1	–	–	–	–	·	·	·	·
O=[N+]([O-])c1cc(Cl)cc(/C=N/NC(=S)Nc2ccc(S(=O)(=O)N3CCOCC3)cc2)c1O	–	97.6	–	–	·	–	87.7	63.4
Cc1cc2nc(-c3ccc(F)cc3)c(Cc3cccc(Cl)c3)n2c(C)c1Br	–	61	–	–	·	·	–	8.4
CC(=O)NS(=O)(=O)c1ccc(NC(=O)c2cc(-c3ccc(C)c(C)c3)nc3ccccc23)cc1	–	77	–	–	–	–	71	37
Cc1cccc(S(=O)(=O)NC(=O)C2(C)CCN2C(=O)Cc2ccc(C(C)(C)C)cc2)c1 (centres undefined)	–	40	–	–	·	·	–	7.5
Cc1ccc(C(=O)O)cc1NC(=S)NC(=O)c1ccc(-c2ccccc2)cc1	–	54.9	–	–	–	–	67.1	19.9
CCc1nnc(NC(=O)c2ccc(S(=O)(=O)N(CC)CC)cc2)s1	–	–	–	–	–	–	·	·
Cc1ccc(NC(=S)NNC(=O)c2cccc([N+](=O)[O-])c2)cc1Cl	–	73.3	–	–	·	–	70.3	24.1
Brc1ccc(-c2csc(NNC3=NCCCCC3)n2)cc1	–	–	–	–	–	–	·	·
COc1cccc(C(C)=NNc2ccc([N+](=O)[O-])cc2[N+](=O)[O-])c1OC	–	–	–	–	·	–	·	·
O=C(O)c1ccccc1NC(=O)c1ccccc1Nc1ccccc1	–	83	–	–	·	–	67	29
COCc1cc(N2CCNC[C@H]2C)ccc1N1C[C@@H](C)O[C@@H](C)C1	–	–	·	·	·	·	·	·
